VHR inh abs: VHR1 phosphatase inhibitors, primary screen, biochemical, absorbance, uHTS; inhibition, % at 13.3 µM; AID 1654, 2009; recombinant VHR phosphatase, pNPP absorbance; hit rate 0.52% among 290,000; in the data active = inhibition above about 50%
Target sequence (P51452 whole entry, looked up): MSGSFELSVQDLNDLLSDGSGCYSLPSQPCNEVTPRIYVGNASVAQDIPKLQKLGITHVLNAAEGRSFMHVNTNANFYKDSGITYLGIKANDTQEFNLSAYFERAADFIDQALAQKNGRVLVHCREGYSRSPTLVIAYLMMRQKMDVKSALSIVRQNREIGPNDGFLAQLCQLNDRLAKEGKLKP
Sa ugtP lethal: growth inhibition of ugtP-null S. aureus, primary screen, RN4220 ugtP deletion, OD600; growth inhibition, % (no concentration beside the values); hit rate 0.54% among 330,000; 16 h; AID 1259309, 2017; in the data active = growth inhibition above about 68%;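 note: plate controls were untreated wells for no effect and antibiotic for full effect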
PfHsp40 yeast: rescue of yeast from PfHsp40 toxicity, primary screen, S. cerevisiae, ATP luminescence | S. cerevisiae expressing PfHsp40, growth rescue | growth rescue, % at 12.5 µM | hit rate 0.68% among 340,000; in the data active = growth rescue above about 28%, passing the limit was not always enough; inconclusive = no clear call, values can overlap the other calls;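 note: yeast W303a lacking pdr1 and pdr3 grown in galactose medium; growth measured after three days at 30 °C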
Mtb hypoxia rep: PubChem AID 1159583 | M. tuberculosis hypoxia-regulated fluorescent reporter, fluorescence | fluorescence inhibition, % (concentration not given with the values) | hit rate 0.1% among 300,000; in the data active = fluorescence inhibition mostly above about 23%, no sharp cut-off; inactive = mostly below about 17%
PriA SSB inh: inhibitors of Klebsiella pneumoniae PriA binding to SSB C-terminal tail, primary screen, biochemical, AlphaScreen | hit rate 0.6% among 430,000 | inhibition, % at 33 µM | AID 1272365, 2023 | AlphaScreen SSBct-PriA binding, biotinylated peptide; in the data active = inhibition mostly above about 37%, no sharp cut-off; inactive = mostly below about 20%;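 note: plate controls were negative control peptide for no effect and reference peptide for full effect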
Sa RN4220 lethal: growth inhibition of S. aureus RN4220, primary screen, OD600. hit rate 0.33% among 330,000. inhibition, % (no concentration beside the values). 16 h. AID 1259311, 2017; in the data active = inhibition above about 85%;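 note: plate controls were untreated cells for no effect and reference antibiotic for full effect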
* = called active by the depositor; i = inactive; ? = inconclusive; . = no result given; + = active, no number. Compounds with a hit are over-represented: about 1.8% of the library has one in this group of screens.

SMILES	VHR inh abs	Sa ugtP lethal	PfHsp40 yeast	Mtb hypoxia rep	PriA SSB inh	Sa RN4220 lethal
Cc1n[nH]c(C)c1CCC(=O)N1CCCC(Oc2cccnn2)C1 (configuration not stated)	.	.	.	.	-8	.
CCOc1ccc(CCNC(=O)c2ccc(CS(=O)Cc3ccc(Cl)cc3)o2)cc1 (configuration not stated)	15	95*	0	2	0	-8
Nc1nc(-c2ccccn2)nc2ccc(Cl)cc12	.	.	.	.	116*	.
COc1ccc(C(=O)C2CCCN(C(=O)Cn3nc(C)cc3C)C2)cc1F (configuration not stated)	4	9	0	7	2	1
O=C(c1ccc2c(c1)OCCO2)N(CCCn1ccnc1)c1nc2ccc(F)cc2s1	.	.	.	.	37*	.
Cc1ccc(OCNC(=O)NN(C)C)cc1	.	.	.	.	-4	.
CCOC(=O)C1CCCN(c2c(C(=O)c3ccccc3)cnc3ccccc23)C1 (configuration not stated)	18	69	0	-1	0	2
COc1ccc(Cn2c(C)nc3c(c2=O)c2nc4ccccc4nc2n3Cc2ccco2)cc1	.	32	0	.	-11	13
c1ccc(-c2noc(-c3ccccc3-c3ccccc3)n2)cc1	-4	95*	1	.	-64	-9
Cc1ccc(CN2CCN(CCCc3ccccc3)CC2CCO)cc1 (configuration not stated)	-5	14	1	-7	0	1
Cc1cc(C)nc(NS(=O)(=O)c2ccc(NC(=S)NC(=O)C3CCCC3)cc2)n1	4	86*	0	1	7	-1
CCCc1ccc(Oc2cc(C)nc(N3CCOCC3)n2)cc1	11	40	2	3	-9	4
CC(=O)N1CCC(CN2CCOCC2)CC1	.	.	.	.	2	.
Cc1oc(-c2cccc(Cl)c2)nc1CSc1n[nH]c(=O)c2cc(-c3cccs3)nn12	.	.	.	.	-8	.
O=C1NC(=S)SC1=Cc1cc(Br)ccc1O	.	39	3	10	7	31
CC(=NOCc1ccc(C#N)cc1)c1ccccc1	.	7	.	11	-40	5
O=C(Nc1nc2c(s1)C(=O)NCCC2)c1cc(=O)[nH]c(=O)[nH]1	.	.	.	.	-6	.
Oc1c(Cl)cc(Cl)cc1CNn1cnnc1	-19	2	0	5	-5	3
CC(C)(C)c1ccc(NC(=O)c2ccc(Cl)cc2)c([N+](=O)[O-])c1	.	.	.	.	63*	.
c1ccc(CN2CCC(N3CCC(N4CCCCCC4)CC3)CC2)cc1	-9	7	0	11	6	6
COc1cc(/C=C2\SC(=O)NC2=S)ccc1OCC(=O)Nc1ccc(Cl)cc1	.	.	.	.	7	.
O=S(=O)(Nc1cccnc1Cl)c1ccc(-c2ccccc2)cc1	7	81	9	1	-20	89*
Cc1cc(C)n(-c2ccc(Nc3ccc(NC(=O)Cc4ccc(Cl)cc4)cc3)nn2)n1	.	.	.	.	-11	.
O=C(NCCc1csc(-n2cccn2)n1)C1CCCC1	.	.	.	.	-16	.
O=C(NNc1ccc([N+](=O)[O-])cc1)c1ccccc1F	38	-7	32*	-5	-2	2
SMILES	VHR inh abs	Sa ugtP lethal	PfHsp40 yeast	Mtb hypoxia rep	PriA SSB inh	Sa RN4220 lethal
O=C(N/N=C/c1c(O)n(C2CCCCC2)c(=S)[nH]c1=O)c1ccccc1O	-58	92*	-1	8	.	77
Oc1cccc(-c2nc3ccc4ccccc4c3c3c2CCC3)c1	-23	100*	2	7	-8	61
COc1cccc(OCc2cc(C(=O)N(Cc3nccn3C)C(C)C)no2)c1	-2	5	-1	6	0	4
C/C(=N/NC(=S)NCCc1ccccc1)c1ccco1	.	.	.	.	62*	.
FC(F)(F)c1ccc2c(c1)N(CCCN1CCN(CCCl)CC1)c1ccccc1S2	2	101*	-2	.	7	100*
CCCCCn1c(=O)c(C(=O)Nc2ccccn2)c(O)c2ccccc21	-16	100*	1	12	-17	100*
O=C(CCc1ccccc1)Nc1ccccc1[N+](=O)[O-]	36	7	0	-1	15	9
Cc1cccc(NC(=O)NNC(=O)c2ccc3ccccc3c2O)c1	1	-4	58*	9	4	-3
O=C(NC(NC(=S)Nc1cccc(Cl)c1)C(Cl)(Cl)Cl)OCc1ccccc1 (configuration not stated)	21	96*	-1	-3	-5	90*
Cc1nc(-n2cccc2)sc1C(=O)Nc1nc2c(s1)C(=O)NCCC2	.	.	.	.	+	.
CC(C)(C)C(=O)C(Cl)C(=O)Nc1ccccc1 (configuration not stated)	-4	30	275*	1	-5	38
O=C(COc1ccc2ccccc2c1)NNC(=O)Cc1ccccc1	1	4	0	-6	-13	3
COC(=O)C(O)(NC(=O)c1ccncc1)C(F)(F)F (configuration not stated)	-11	76	1	-7	0	84*
Cc1nn(C)cc1C=NNC(=O)Cn1nnc(N)n1	.	0	.	-12	.	3
CC(c1ccccc1)N1C(=O)c2ccc(C(=O)Nc3ccc(Br)cc3C(=O)O)cc2C1=O (configuration not stated)	14	92*	1	11	-20	100*
CC(C)(C)CC(=O)O/N=C(\N)c1ccccn1	18	3	72*	.	i	7
CC(C)(Cc1ccc(O)cc1)NC(=O)CC(=O)NN=Cc1ccc(Cl)cc1	.	-1	.	1	-9	-7
CCCN1CCCc2cc(CCNC(=O)C(=O)Nc3ccc(OC)c(Cl)c3)ccc21	.	.	.	.	37	.
c1ccc(CN2CCN(C3=Nc4cccc5cccc3c45)CC2)cc1	3	0	1	4	15	0
NC(=NOC(=O)c1ccccc1Cl)c1cccnc1	.	2	.	4	-2	5
FC(F)(F)c1cccc(Sc2cc(C(F)(F)F)nc(-c3ccccn3)n2)c1	37	3	-2	22	-8	-5
C=CCN=c1scc(-c2ccccc2)n1N=Cc1ccccn1	.	10	.	18	46*	13
COC1C=CO[C@@]2(C)Oc3c(C)c(O)c4c(O)c(c5c(nc6cc(C)ccn65)c4c3C2=O)NC(=O)C(C)=CC=CC(C)C(O)C(C)C(O)C(C)C(OC(C)=O)C1C (some centres not stated)	.	99*	.	.	.	99*
Brc1ccc2c(c1)OCCSCCOCCSCCO2	.	.	.	.	43*	.
CCCCNS(=O)(=O)c1ccc2nc(SCC(=O)c3ccc(C#N)cc3)[nH]c2c1	57*	-9	0	6	-32	-9
SMILES	VHR inh abs	Sa ugtP lethal	PfHsp40 yeast	Mtb hypoxia rep	PriA SSB inh	Sa RN4220 lethal
CC(=O)Nc1cccc(NC(=O)CSc2ccc(-c3ccccn3)nn2)c1	2	7	438*	15	13	-5
Cc1cc[n+](-c2[nH]c(=O)sc2C=NNC(=O)c2ccccc2[O-])cc1C	.	.	.	.	4	.
O=C(Nc1nc2cc3c(cc2s1)OCCO3)c1ccc([N+](=O)[O-])s1	.	.	.	.	0	.
O=C(Cn1nc(-c2nn(CC(=O)c3ccccc3)c3[n+]2CCCCC3)[n+]2c1CCCCC2)c1ccccc1	-11	6	.	14	-10	2
Nc1c(Cl)cc(-c2[nH]c3cc(C(=O)NCCO)ccc3c(=O)c2O)cc1Cl	24	2	43*	15	-34	9
CC[C@@](CNC(=O)c1ccccc1Cl)(OC)c1ccccc1	.	.	.	.	0	.

Screening results (PubChem BioAssay)
